Screening data: PubChem, several laboratories
Rows were chosen to be rich in hits. Some 5.9% of all compounds tested hit in one or more screens of this group.
AHR activator – activates the human aryl hydrocarbon receptor; P35869; activation, % at 5 µM; AHR-responsive luciferase reporter cells, luminescence; hit rate 2.5% among 320,000; in the data active = activation above about 47%;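 also: 0% = vehicle wells and 100% = reference agonist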
HSF1 inh – HSF1 inhibition; AID 2098; NIH3T3-HGL HSE-luciferase, MG132-induced, luminescence 8 h; active compounds read low; activity change, negative = inhibition, % at 7.5 µM (by protocol); hit rate 0.77% among 300,000;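 active = more than half of replicate wells show activity change below -50%, luminescence cut by over half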;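 also: luciferase reports HSF-1 transcriptional activity via heat shock element; 0% = median of DMSO wells and -100% = zero luminescence signal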
HSF1 activator – increases HSF-1 driven luciferase reporter signal; NIH3T3-HGL HSF-1 luciferase reporter, MG132, 8 h; 100% = twice DMSO control signal; activation, % at 9 µM; hit rate 1.7% among 300,000;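 active = mean replicate activation of at least 50% with a set share of replicates each reaching 50%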;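 also: 0% = median of the neutral control wells and 100% = twice that signal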
NR0B1 inh – inhibitors of human orphan nuclear receptor DAX1 (NR0B1); hit rate 0.99% among 340,000; HEK293 Gal4-DAX1 luciferase reporter, luminescence; inhibition, % at 6.75 µM; P51843;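 active = inhibition above the mean over all tested compounds plus 3 SD, cut at about 4.2% in these data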;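 also: 0% = DAX1-transfected cells with DMSO and 100% = empty-vector control cells with DMSO; inhibition shows as a rise in luminescence from relieved DAX1 repression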
Target sequence (P51843 207-470 limits assumed): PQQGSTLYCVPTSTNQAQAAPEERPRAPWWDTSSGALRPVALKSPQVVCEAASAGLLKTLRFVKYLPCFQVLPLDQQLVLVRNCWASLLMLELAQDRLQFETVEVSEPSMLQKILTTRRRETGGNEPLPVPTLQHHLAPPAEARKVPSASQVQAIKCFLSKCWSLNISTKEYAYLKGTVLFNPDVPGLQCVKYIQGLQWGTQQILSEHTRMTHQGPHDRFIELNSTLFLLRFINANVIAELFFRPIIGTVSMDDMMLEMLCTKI
GAA850 FXN act – increases GAA850 frataxin promoter reporter activity | HEK293 lucGAA850 FXN promoter luciferase reporter, 24 h; percent of 10 µM SAHA response | activation, % at 6 µM | hit rate 0.56% among 360,000 | AID 540364;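 active = activation above the average of all compounds screened plus 3 SD, cutoff fixed separately per campaign, cut at about 7.5% in these data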;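 also: 0% = DMSO wells and 100% = 10 µM SAHA wells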
HSP90 refold inh – inhibitors of HSP90 luciferase refolding in rabbit reticulocyte lysate. AID 1789. inhibition, % at 5.6 µM. luciferase refolding luminescence, 3 h. hit rate 0.91% among 290,000;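 active = inhibition above the screen-wide mean plus 3 SD, computed separately per campaign, cut at about 16% in these data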;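 also: 0% = DMSO wells and 100% = 60 µM geldanamycin wells; inhibitors lower the luminescence because luciferase stays unfolded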
An asterisk follows results filed as active; x = no result shown.

SMILES | AHR activator | HSF1 inh | HSF1 activator | NR0B1 inh | GAA850 FXN act | HSP90 refold inh
COc1ccc(OC)c(N(CC(=O)N2CCC(C)CC2)S(=O)(=O)c2ccc(OC)c(OC)c2)c1 | 0 | 6 | -1 | -2 | -4 | -2
COc1ccc(/C=C/c2nc3ccccc3n2Cc2ccccc2OC)cc1 | 20 | 21 | 68* | 3 | 4 | 3
COCCNC(=O)c1cc2c(=O)n(C)c3ccccc3c2n1C | 23 | -5 | -14 | 0 | 0 | -1
Cc1ccc(NC(=O)c2cccc(S(=O)(=O)N3CCN(c4ccc(F)cc4)CC3)c2)nc1 | 1 | 1 | 2 | -2 | -1 | 2
O=C(N/N=C\C=C\c1ccc2c(c1)OCO2)c1cccnc1 | 68* | -8 | 15 | 0 | 3 | -1
CCc1n[nH]c(=S)n1/N=C/c1ccccc1OCc1ccc(Cl)cc1 | 66* | 13 | 47 | 2 | 0 | 2
COc1ccccc1Nc1nc(NCCCN(C)C)nc(N)c1[N+](=O)[O-] | 62* | -73* | -78 | 2 | 0 | 6
Cn1c(N)c(C(=O)COC(=O)/C=C/c2cccc(Cl)c2)c(=O)n(C)c1=O | -1 | x | x | 1 | -1 | x
Cc1nc2ccccn2c1-c1nnco1 | 10 | -10 | -25 | 0 | 0 | -2
Cc1ccc(NC(=O)c2ccc3c(c2)OCO3)cc1Cl | 13 | 16 | 44 | 4.7* | 4 | 3
COc1ccc(S(=O)(=O)N2CCOC23CCN(S(=O)(=O)c2ccc(C)cc2)CC3)cc1 | 1 | -4 | -7 | 0 | 1 | x
O=S(=O)(NCC1CCCO1)c1ccc(Cl)cc1 (stereo not given) | 0 | -2 | -1 | 2 | 1 | -1
O=C(Nc1nc2ccccc2s1)c1ccc(F)cc1 | 19 | 29 | 50 | 2 | 0 | 14
Cc1sc2nc(CN3CCCC3)nc(N3CCN(S(=O)(=O)c4cccs4)CC3)c2c1C | 6 | 2 | 8 | 4.7* | -4 | 0
CCOc1cc(/C=C/C(=O)c2ccc(OC)c(CN3CCOCC3)c2)cc(Br)c1O | 3 | 1 | -3 | -2 | 1 | 0
NC(=O)c1ccc(Oc2ccc(C(N)=O)cc2)cc1 | 0 | -2 | -11 | 5.2* | -1 | -2
Cc1ccc(NC(=O)CN(C)C(=O)COC(=O)COc2cc(C)cc(C)c2)cc1 | x | x | x | 1 | 0 | x
NC(=O)C1(Nc2ccc(-c3ccc(Cl)cc3)cc2)CCCC1 | x | x | x | -1 | 0 | x
N#C/C(=C/c1ccc(-c2ccccc2)o1)c1nc(-c2cccs2)cs1 | 54* | x | x | 1 | 6 | 0
O=C(N/N=C/c1cccnc1)c1ccc2c(c1)OCO2 | 15 | -59* | -67 | 0 | 5 | -2
O=C/C(=C\Nc1ccc(Cl)cn1)c1nc2cc(Cl)ccc2o1 | 51* | -7 | -5 | -1 | 1 | 0
COc1cc(-c2ccccc2)nc2ccccc12 | 48* | 19 | -7 | 2 | 0 | 1
Cc1cc(Cl)cc(Br)c1OCCCN1C(=O)NC(C)(C)C1=O | 1 | 32 | 75* | 0 | -1 | -7
CC(C)(C)c1ccc(OCc2ccc(C(=O)NN)o2)cc1 | 26 | 6 | 18 | 2 | 5 | 15
O=C(NCCOc1ccccc1)C1CCC(=O)N(CCCN2CCCC2=O)C1 (stereo not given) | 3 | -12 | -8 | 1 | 0 | -4
SMILES | AHR activator | HSF1 inh | HSF1 activator | NR0B1 inh | GAA850 FXN act | HSP90 refold inh
C/C(=N\NC(=O)CCc1ccc(S(=O)(=O)N2CCOCC2)cc1)c1ccc(Br)cc1 | 4 | 23 | 61* | 0 | 1 | 7
Cc1cccc(OCC(=O)Nc2cc(C)ccc2O)c1 | 5 | 130 | 181* | 0 | 2 | -1
CCOC(=O)c1c(-c2ccccc2)nc2cc(C)ccn12 | -6 | 5 | 0 | 4.6* | 6 | -3
O=C(Nc1ccc(Cl)cc1Cl)NC1CCCC1 | 53* | 6 | 19 | 0 | -1 | -1
O=C(Nc1cccs1)Nc1ccc(F)cc1F | 16 | 47 | 98* | -1 | 2 | -6
Cc1nc2c(cc1C(=O)N/N=C/c1ccc(O)c(O)c1)c(=O)n(C)c(=O)n2C | 1 | -73* | -79 | -1 | 4 | 1
O=C(Nc1ccc2c(c1)OCO2)C1CCCN(S(=O)(=O)c2cccs2)C1 (stereo not given) | 66* | 1 | 0 | 0 | 1 | 1
CCOc1cc(/C=N/NC(N)=S)cc(Br)c1OCc1ccccc1C | 21 | -10 | -10 | 1 | 0 | 6
